# Screening results from PubChem.
# HEK293 tox – HEK 293 cell cytotoxicity; 94,000 tested, 6.6% active; HEK 293 viability, ATP luminescence (CellTiter-Glo), 48-72 h; Potency, µM (top dose mostly 115 µM), most hits filed as inhibitors; AID 1345083; note: nearly all actives have a fitted effect of over 60% in size
#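 Viability of HEK 293 cells, plated at 250 cells/well, was judged by cellular ATP after compound treatment for 48 or 72 hr. Luminescence was imaged 10 min after CellTiter-Glo addition at room temperature.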
# NIH3T3 tox – kills NIH 3T3 cells. AID 1345082. Potency, µM (doses to about 96.7 µM), most hits filed as inhibitors. 94,000 tested, 4.3% active. NIH 3T3 viability, CellTiter-Glo ATP luminescence, 48-72 h; note: nearly all actives have a fitted effect of over 55% in size
#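 Luminescent ATP readout (CellTiter-Glo, 10 min RT) after 48 or 72 hr compound exposure of NIH 3T3 cells seeded at 400 cells/well in 1536-well format; quantitative HTS.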
# hNpr1 antagonist – human Npr1 receptor antagonism; 76,000 tested, 1.6% active; Potency, µM (series often up to 46.3 µM), most hits filed as inhibitors; P16066; HEK293 hNpr1 GloSensor cGMP, ANP-stimulated luminescence; calls by dose curve; note: nearly all actives have a fitted effect of over 60% in size
# Target sequence (P16066 whole entry, looked up): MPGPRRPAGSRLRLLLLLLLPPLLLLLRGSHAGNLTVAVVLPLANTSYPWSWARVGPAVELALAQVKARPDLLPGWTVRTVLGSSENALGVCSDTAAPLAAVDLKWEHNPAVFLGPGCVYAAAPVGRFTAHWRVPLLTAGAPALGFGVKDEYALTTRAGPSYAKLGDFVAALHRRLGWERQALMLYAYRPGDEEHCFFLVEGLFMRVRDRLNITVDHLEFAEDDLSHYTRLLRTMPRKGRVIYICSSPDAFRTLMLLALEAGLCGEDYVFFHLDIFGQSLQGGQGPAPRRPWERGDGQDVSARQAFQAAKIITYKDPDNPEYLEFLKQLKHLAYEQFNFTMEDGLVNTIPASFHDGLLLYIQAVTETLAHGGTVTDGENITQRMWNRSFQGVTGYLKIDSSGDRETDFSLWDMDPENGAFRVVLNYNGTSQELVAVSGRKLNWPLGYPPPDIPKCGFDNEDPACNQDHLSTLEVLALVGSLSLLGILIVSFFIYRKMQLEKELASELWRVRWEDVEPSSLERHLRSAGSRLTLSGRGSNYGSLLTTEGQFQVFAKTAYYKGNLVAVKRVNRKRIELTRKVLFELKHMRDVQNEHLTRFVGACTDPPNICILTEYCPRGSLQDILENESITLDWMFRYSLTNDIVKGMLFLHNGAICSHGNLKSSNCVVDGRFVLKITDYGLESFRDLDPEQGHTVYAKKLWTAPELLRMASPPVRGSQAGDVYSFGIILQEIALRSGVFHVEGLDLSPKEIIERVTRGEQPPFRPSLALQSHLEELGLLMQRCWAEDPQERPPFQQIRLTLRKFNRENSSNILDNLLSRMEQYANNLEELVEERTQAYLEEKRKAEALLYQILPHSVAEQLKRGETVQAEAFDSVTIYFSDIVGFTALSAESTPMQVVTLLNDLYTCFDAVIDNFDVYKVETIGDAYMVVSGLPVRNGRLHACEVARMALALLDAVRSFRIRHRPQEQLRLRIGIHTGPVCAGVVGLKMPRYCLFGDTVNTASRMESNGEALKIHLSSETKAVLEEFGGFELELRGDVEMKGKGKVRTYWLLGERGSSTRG
#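 Compound pre-incubated 30 min at room temperature on GloSensor-loaded HEK293 cells stably carrying hNpr1 and the pGS-40F cGMP biosensor. Stimulation uses hNppA at 0.1 nM final; luminescence is taken at baseline and 20 min post-agonist.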
# Luciferase inh – inhibitors of firefly (Photinus pyralis) luciferase | P08659 | purified P. pyralis luciferase, luminescence, biochemical | Potency, µM (top dose mostly 115 µM), usual class: inhibitors | 76,000 tested, 2.5% active | AID 1347043; note: nearly all actives have a fitted effect of over 65% in size
#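 Luminescence read by CCD imaging after purified firefly luciferase (10nM final) was added to substrate buffer holding 10uM D-luciferin and 10uM ATP, pH 7.5, pre-dosed with compound.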
# NPR1 antag cnf – hNpr1 antagonism, confirmation assay. shares compounds with hNpr1 antagonist. HEK293 hNpr1 cGMP GloSensor luminescence, ANP-stimulated. Potency, µM (series often up to 57.6 µM), most hits filed as inhibitors. 1,400 tested, 76% active. AID 1347044; calls by dose curve; note: nearly all actives have a fitted effect of over 70% in size
# NPR2 antag – antagonizes human Npr2, subtype selectivity check; HEK293 hNpr2 GloSensor cGMP luminescence, CNP-stimulated; 1,400 tested, 67% active; Potency, µM (highest dose often 57.6 µM), most hits filed as inhibitors; AID 1347046; shares compounds with hNpr1 antagonist; calls by dose curve; note: nearly all actives have a fitted effect of over 70% in size
# FLuc counter – inhibits firefly luciferase, false Npr1 antagonist flag | shares compounds with hNpr1 antagonist | purified FLuc enzyme, luminescence, Km substrate | Potency, µM (titrated, usually from 57.6 µM), usual class: inhibitors | 1,400 tested, 0.7% active; note: series mostly up to about 58 µM
# GloSensor ctrl – counter-screen for Npr1 antagonists: GloSensor control cell line; HEK293 GloSensor cGMP, SNP-stimulated, luminescence; shares compounds with hNpr1 antagonist; Potency, µM (titrated, usually from 57.6 µM), actives largely listed as inhibitors; 1,400 tested, 69% active; AID 1347051; calls by dose curve; note: nearly all actives have a fitted effect of over 70% in size
# Hits are given with their value; 0 = inactive; ? = inconclusive; - = no result shown. Shown are actives, neighbours in structure and some others; about 11% of the full set was active somewhere. Unless noted, calls come from the whole dose curve; as a rule, active = well fitted curve in the direction sought with a large enough effect; inconclusive = small, poorly fitted or top-dose-only effect, or another doubt; inactive = no such curve, though single readings can be large; an effect the other way counts as inactive or inconclusive.
SMILES,HEK293 tox,NIH3T3 tox,hNpr1 antagonist,Luciferase inh,NPR1 antag cnf,NPR2 antag,FLuc counter,GloSensor ctrl
COC(=O)c1cccc(NC(=S)N[C@@H]2C=C[C@@H](c3c(C)nn(-c4ccccc4[N+](=O)[O-])c3C)C2)c1,40µM,40µM,13µM,0,19µM,?,0,24µM
N#Cc1cccc(-c2ncc3c(n2)OCCN(Cc2ccc(F)cc2F)C3=O)c1,?,0,0,0,-,-,-,-
C=CCCC(=O)N1C[C@@H](C(=O)OCC)[C@@H]2Oc3ccccc3[C@@H]21,0,?,-,-,-,-,-,-
O=C(c1cccc(Cl)c1)N1CCCC(C(=O)N2CCC(c3nc4ncccc4[nH]3)CC2)C1 (stereo unspecified),0,0,-,-,-,-,-,-
COc1cccc(-c2cc(C3CCN(C(=O)c4ccccc4Br)CC3)[nH]n2)c1,28µM,?,18µM,0,24µM,24µM,0,22µM
COC(=O)CNC(=O)c1nc2cccnc2n(Cc2ccccc2OC)c1=O,0,0,-,-,-,-,-,-
Cc1ccc(S(=O)(=O)N2CCC(n3cnnc3-c3ccccc3)CC2)c(C)c1,?,?,0,0,?,?,0,0
Cc1n[nH]c(C)c1Cc1ccc(C(=O)N2CCC(CCOc3ccc(F)cc3)C2)o1 (stereo unspecified),22µM,35µM,16µM,0,24µM,24µM,0,22µM
Cc1cccc(-n2ncc3c2CCCC3NC(=O)CCC(F)(F)F)c1C (stereo unspecified),?,0,?,0,24µM,?,0,24µM
COc1ccc(-c2noc(CC3CCN(C(=O)c4ccc(C)nc4)CC3)n2)cc1,?,?,7.1µM,0,5.4µM,6.9µM,0,5.4µM
COc1ccccc1-c1cccc(C(=O)N2CCN(C(=O)Cc3ccccn3)CC2)c1,0,0,-,-,-,-,-,-
Cc1ccc(S(=O)(=O)N2CCc3c(C(=O)NCC(C)C)cccc32)cc1,?,?,?,0,?,?,0,?
COc1ccc(C(=O)Nc2ccc(-c3noc([C@@H]4CCCN4Cc4ccc(C(F)(F)F)cc4)n3)cn2)cc1,?,?,11.2µM,0,10.9µM,13.7µM,0,9.68µM
CN(C)C(=O)C1CCN(c2nccc(Nc3ccccc3F)n2)CC1,0,?,-,-,-,-,-,-
O=C(CCc1c[nH]c2ccccc12)N1CCC(Cc2nc(-c3ccncc3)n[nH]2)CC1,0,?,-,-,-,-,-,-
CO[C@H]1C(=O)N(C(C)C)[C@H]1C1CCN(C(=O)NCc2ccc(C)cc2)CC1,0,0,-,-,-,-,-,-
CC(C)(C)C(=O)NC1CCN(Cc2cccc(-c3ccc(F)c(F)c3)c2)CC1,0,0,-,-,-,-,-,-
CNC(=O)[C@H]1C[C@]2(CCCCN(CCO)C2=O)N(C(=O)NCc2ccccc2)[C@H]1c1ccccc1,0,?,-,-,-,-,-,-
Cc1ccc(C(=O)N2CCN(c3cc(-c4ccc(Cl)cc4)[nH]n3)CC2)cc1F,?,?,18µM,0,27µM,22µM,0,24µM
CCc1[nH]c2c(CNC(=O)CC3C(=O)NCCN3C(C)C)cc(C)cc2c1C (stereo unspecified),0,0,0,0,-,-,-,-
COc1cccc(CC(=O)Nc2ccc3ncnc(N4CCCC4)c3c2)c1,?,?,0,0,-,-,-,-
Cc1ccc(NC(=O)CN2C(=O)NC(c3ccc(Cl)cc3)C3=C2COC3=O)c(Cl)c1 (stereo unspecified),45µM,?,?,0,?,0,0,0
Cn1cccc1CN1CCn2c(nn(-c3ccc(Cl)cc3)c2=O)C1,?,?,-,-,?,?,14µM,?
COc1ccccc1OCCNC(=O)C1CCN(c2cc(C(F)(F)F)nc(C)n2)CC1,?,?,?,0,0,0,0,0
COc1c(C)cccc1C(=O)N1CCOC(c2ccc(Cl)c(Cl)c2)C1 (stereo unspecified),?,?,10µM,0,17µM,19µM,0,15µM
SMILES,HEK293 tox,NIH3T3 tox,hNpr1 antagonist,Luciferase inh,NPR1 antag cnf,NPR2 antag,FLuc counter,GloSensor ctrl
CCN(CC)C(=O)N1CCC(Oc2ccc(-c3noc(COC)n3)cc2)C1 (stereo unspecified),?,0,7.9µM,0,11µM,14µM,0,12µM
O=C(c1ccccc1)N1CCCC(C(=O)N2CCC(N3Cc4cccn4C3=O)CC2)C1 (stereo unspecified),0,0,-,-,-,-,-,-
O=C(Cc1c[nH]c2ncc(-c3ccc(Oc4ccccc4)cc3)cc12)N1CCOCC1,56µM,?,10µM,0,13µM,18µM,?,11µM
O=C(NC1CCCC1)N1CCC(c2nn(-c3ccccn3)c(=O)[nH]2)CC1,0,0,-,-,-,-,-,-
O=C(c1ccc(Br)cc1)N1CCN(c2cc(-c3ccc(Cl)cc3)[nH]n2)CC1,45µM,40µM,?,0,22µM,24µM,0,15µM
O=C(NCCN1CCOCC1)c1nc2sccn2c1-c1ccncc1,0,0,-,-,-,-,-,-
CC1=C[C@@H](CNC(=O)CCC(=O)O)[C@H](C(C)C)C[C@H]1Cc1nc2ccccc2[nH]1,0,?,0,0,-,-,-,-
O=C(N[C@@H]1CN(c2ncccn2)C[C@H]1CO)c1cc2ccccc2[nH]1,0,0,0,?,-,-,-,-
O=C(c1cc(F)ccc1F)N1CCCC(n2cc(-c3nc(-c4ccccc4)no3)nn2)C1 (stereo unspecified),40µM,?,11µM,?,19µM,19µM,?,17µM
Cc1cccc(-c2cccc(CN3CCC(NC(=O)C4CCCC4)CC3)c2)c1,0,0,-,-,-,-,-,-
c1ccc(-n2cc(CN3CCC(Oc4ccncc4)CC3)nn2)cc1,?,?,?,0,?,?,0,?
COc1ccccc1-c1cc(N2CCN(c3ccccn3)CC2)c2onc(C)c2n1,?,?,0,0,-,-,-,-
O=C(NCc1cccc(F)c1)C1(c2ccc(Cl)cc2)CCOCC1,?,0,-,-,-,-,-,-
COc1ccc(C(=O)N2CCN(c3cc(-c4ccc(Cl)cc4)[nH]n3)CC2)cc1F,?,?,11µM,0,14µM,19µM,0,11µM
Cc1cccc(NC(=O)Cn2c(N3CCc4ccccc4C3)nc(C)cc2=O)c1,45µM,?,0,0,0,?,0,?
O=C(NCc1cccs1)c1ccc2nnc(Cc3ccco3)n2c1,0,?,-,-,-,-,-,-
Cc1nc(N2CCC(C(=O)NC3CCCCCC3)CC2)cc(C(F)(F)F)n1,?,0,?,0,14µM,12µM,0,9.7µM
O=C(NCCn1ccn2nc(-c3ccc(F)cc3)cc2c1=O)c1ccsc1,?,0,0,0,-,-,-,-
O=C(Nc1ccccc1)c1cc2n(n1)CC(c1ccc(Br)cc1)OC2 (stereo unspecified),?,?,17.8µM,0,27.3µM,?,0,?
CCc1ccc(CN2CCCC23Cc2ccccc2CNC3=O)s1 (stereo unspecified),?,?,-,-,0,0,0,0
COc1ccc([C@H]2C[C@@H](O)[C@@H](O)[C@@H]2NCc2cccc(C(F)(F)F)c2)cc1,?,?,0,0,-,-,-,-
O=C(c1ccc(C(F)(F)F)cc1)N1CCC2(CNc3ccccc3[S+](=O)([O-])N2)C1 (stereo unspecified),?,?,?,0,22µM,?,0,17µM
